Results: PubChem BioAssay (NCATS)
Records with an inconclusive call do not appear. Calls of active or inactive are those of the source. The call rests on the fitted dose curve; in most records, active means well fitted inhibition curve with a large enough effect; inconclusive means small, poorly fitted or top-dose-only effect; inactive means no such curve, though single readings can be large or run the other way.

Assay: NS1 protein of Zika virus - qHTS assay to identify small molecule inhibitors in human HEK 293 cells (AID 1347053); further: series mostly up to about 46 µM; nearly all actives have a fitted effect of over 55% in size
Excerpt: National Center for Advancing Translational Sciences [NCATS]
Johns Hopkins University School of Medicine
The non-structural 1 (NS1) protein of zika virus is known to associate with the viral replication complex. This cell-based TR-FRET ZIKV NS-1 assay measures the increased NS-1 protein in human HEK 293 cells after a 24-hour Zika virus infection by a TR-FRET assay readout. A decrease in the Time-resolved fluorescence energy transfer (TR-FRET) signal in this assay by small molecule treatment indicates an inhibitory effect of the small molecule on the expression of Zika virus NS1 correlating with Zika virus replication.
HEK 293 cells were cultured in EMEM (ATCC, Cat. # 30-2003) medium with 10% fetal bovine serum (GE healthcare Life Sciences, Cat. # SH30071.03), and 1% Pen/Strep (Gibco, Cat. # 15140-122). Cells were seeded in the assay plate and incubated at 37 C with 5% CO2 for 20 hours. Compounds were added to cells and incubated for one hour before addition of ZIKV MR766 strain solution to cells (MOI = 0.5). After an incubation at 37 C for 24 hours, the reagent mixture of TR-FRET ZIKV NS1 assay using two anti-ZIKV NS1 antibodies was added to assay plates. The TR-FRET signals in assay plates were measured using an Envision plate reader (PerkinElmer). […]

Structure (SMILES): CC(=O)OC(C)OC(=O)C(C)c1ccc(-c2ccccc2)c(F)c1 (stereo unspecified)
- outcome: inactive
